Test results: PubChem BioAssay AID504452 (The Scripps Research Institute Molecular Screening Center, 2011)
Active and inactive are the calls of the source. Rule as the data show it: active = activation above about 85%; inactive = the rest.

Biological target: Peroxisome proliferator-activated receptor gamma (Homo sapiens) (UniProt P37231)
Assay: PPARg partial agonist activation, primary screen, cell-based, luciferase reporter, luminescence (AID 504452);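 also: Cos-1 cells carrying PPARgamma and a response element luciferase reporter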
Conditions: at 5 µM, stronger effect = higher value; activation (% of full agonist control): measured here: relative to full agonist control

Peroxisome proliferator-activated receptor gamma (Homo sapiens), sequence (P37231 whole entry, looked up): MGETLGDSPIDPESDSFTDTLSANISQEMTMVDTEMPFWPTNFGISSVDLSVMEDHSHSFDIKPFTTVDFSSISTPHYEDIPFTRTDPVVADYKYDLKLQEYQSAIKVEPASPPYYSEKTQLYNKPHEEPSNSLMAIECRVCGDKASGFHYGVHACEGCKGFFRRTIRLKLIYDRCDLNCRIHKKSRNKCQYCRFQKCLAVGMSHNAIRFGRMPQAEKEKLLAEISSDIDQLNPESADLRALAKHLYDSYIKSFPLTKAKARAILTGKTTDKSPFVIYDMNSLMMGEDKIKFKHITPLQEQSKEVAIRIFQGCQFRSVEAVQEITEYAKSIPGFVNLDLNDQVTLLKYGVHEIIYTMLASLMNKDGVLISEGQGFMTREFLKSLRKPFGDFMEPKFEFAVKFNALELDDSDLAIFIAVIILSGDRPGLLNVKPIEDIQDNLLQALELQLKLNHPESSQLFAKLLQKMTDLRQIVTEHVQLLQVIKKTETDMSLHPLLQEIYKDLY

SMILES | activation (% of full agonist control) [%] | activation (% of partial agonist control)
COc1ccccc1N1C(=O)C2C(c3ccc(F)cc3)NN(C(=O)c3ccc(C)cc3)C2C1=O (stereo not drawn) | 30.1 | 66.5% (inactive)
Cc1ccc(S(C)=O)cc1-n1c(=O)n(Cc2ccccc2)c(=O)c2[nH]cnc21 (stereo not drawn) | 12.8 | 28.4% (inactive)
O=C(CCCCCNC(=O)N1CCn2c1nc1ccccc12)N[C@@H](Cc1ccccc1)C(=O)O | 32.6 | 72.2% (inactive)
O=C(Cn1nc(Cc2ccncc2)c2ccccc2c1=O)N1CCN(C(=O)c2ccco2)CC1 | 36.2 | 80.2% (inactive)
COc1cc(C2/C(=C(/O)c3ccccc3)C(=O)C(=O)N2c2ccccn2)ccc1O (stereo not drawn) | 26 | 57.6% (inactive)
COc1ccc2c(c1)c(=O)c(C(=O)c1ccc(Cl)cc1)cn2CC(=O)Nc1ccc(F)cc1 | 32 | 70.9% (inactive)
CC(=O)c1ccc(N2CCN(C(=O)C3CCCN(S(=O)(=O)c4cnc[nH]4)C3)CC2)cc1 (stereo not drawn) | 25.1 | 55.5% (inactive)
O=C(Cc1ccccc1)n1nc(-c2ccco2)nc1SCc1ccccc1 | 37 | 81.8% (inactive)
Cc1cccc(NC(=O)CSc2nc(=O)n(CCN3CCOCC3)c3c2CCCC3)c1C | 33.1 | 73.2% (inactive)
COc1ccc(NC(=O)CC2C(=O)Nc3ccccc3N2CC(=O)N2CCCC2)cc1 (stereo not drawn) | 30.4 | 67.3% (inactive)
CC(Oc1ccc2c(c1)oc(=O)c1ccccc12)C(=O)NC(Cc1c[nH]c2ccc(O)cc12)C(=O)O (stereo not drawn) | 49.2 | 109% (active)
Cc1ccc(/C(O)=C2/C(=O)C(=O)N(c3ccccn3)C2c2cccc([N+](=O)[O-])c2)cc1 (stereo not drawn) | 34.1 | 75.6% (inactive)
CC(=O)N1N=C(c2ccccc2)CC1c1cn(Cc2ccccc2)c2ccccc12 (stereo not drawn) | 44.7 | 99% (active)
COc1cccc(Cn2nc3c4cc(F)ccc4n(Cc4ccc(F)cc4)cc-3c2=O)c1 | 38.8 | 85.9% (active)
Cc1ccccc1NC(=O)CC1C(=O)Nc2ccccc2N1CC(=O)N(C)C1CCS(=O)(=O)C1 (stereo not drawn) | 47 | 104% (active)
Cc1ccc(C)c(/C(O)=C2/C(=O)C(=O)N(CCN3CCOCC3)C2c2ccc(C)o2)c1 (stereo not drawn) | 9.22 | 20.4% (inactive)
O=C(c1nc2ccccn2c1CN1CCCC(O)C1)N1CCN(C2CCCCC2)CC1 (stereo not drawn) | 46.4 | 103% (active)
O=C(c1cccc(S(=O)(=O)Nc2ccccc2Cl)c1)N1CCN(c2ccccc2O)CC1 | 28.5 | 63.2% (inactive)
O=C(c1cc2n(n1)C(C(F)(F)F)CC(c1ccco1)N2)N1CCc2ccccc2C1 (stereo not drawn) | 37.2 | 82.3% (inactive)
CC(OC(=O)CNC(=O)c1ccc(F)cc1)C(=O)Nc1ccc(S(=O)(=O)N2CCOCC2)cc1 (stereo not drawn) | 34.9 | 77.2% (inactive)
CCN(CC)S(=O)(=O)c1ccc(N2CCOCC2)c(NC(=O)C(C)Oc2ccc(F)cc2)c1 (stereo not drawn) | 29.3 | 64.8% (inactive)
COc1cc2c(C(=O)N3CCN(c4ccccc4F)CC3)cn(C)c(=O)c2cc1OC | 24.1 | 53.4% (inactive)
COc1ccc(O)c(C(=O)c2cc(C#N)c(=O)n(-c3ccc(Cl)cc3)c2)c1 | 40 | 88.5% (active)
Cc1nc2ncccn2c1-c1csc(Nc2cccc(C(=O)O)c2)n1 | 33.5 | 74.2% (inactive)
O=C(Cn1c(=O)c(=O)n(Cc2ccccc2)c2ccc(Cl)cc21)Nc1cc(F)ccc1F | 28.4 | 62.9% (inactive)
O=c1[nH]c2cc3c(cc2cc1CN(Cc1ccccc1)Cc1nnnn1Cc1ccco1)OCCO3 | 35.1 | 77.6% (inactive)
COc1ccc(O)c(C(=O)c2cc(C#N)c(=O)n(CC3CCCO3)c2)c1 (stereo not drawn) | 38.1 | 84.3% (inactive)
COc1ccc(N(CC(=O)N2c3ccccc3CC2C)S(=O)(=O)c2c(C)nn(C)c2C)cc1 (stereo not drawn) | 32.3 | 71.5% (inactive)
C[C@H](NC(=O)c1nc[nH]c1C(=O)N1CCc2ccccc2C1)C(=O)OCc1ccccc1 | 29.5 | 65.3% (inactive)
